Compounds with a hit are over-represented: about 19% of the library has one in this group of screens.
TDP1 cell noCPT – qHTS for Inhibitors of human tyrosyl-DNA phosphodiesterase 1 (TDP1): qHTS in cells in absence of CPT; DT40 Tdp1-/- hTDP1 cells, no CPT, ATP luminescence, 48 h; Potency, µM (doses to about 46.2 µM), hits mostly inhibitors; 15% of 420,000 active; AID 686978, 2013; also: nearly all actives have a fitted effect of over 55% in size
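Chicken DT40 Tdp1-/- cells complemented with human TDP1, screened without camptothecin (DMSO vehicle only), 400 cells/well. Compounds pin-transferred, cells incubated at 37 °C for at least 48 hr. Growth read as ATP-dependent luminescence (CellTiter-Glo, 30 min at RT).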
DT40 TDP1 CPT – DT40-hTDP1 cell growth loss with CPT; chicken DT40 Tdp1-/-;hTDP1 cells + 20 nM CPT, ATP luminescence, 48 h; Potency, µM (top dose mostly 46.2 µM), most hits filed as inhibitors; 12% of 420,000 active; also: nearly all actives have a fitted effect of over 55% in size
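Chicken DT40 Tdp1-/- cells stably complemented with human TDP1 were seeded at 400 cells/well in medium containing 20 nM camptothecin, exposed to pin-transferred compounds, and grown at 37 °C for at least 48 hr. Viability was read as ATP luminescence.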
HT1080 IDH1KD tx – HT-1080 IDH1 knockdown cell toxicity (counter line). Potency, µM (highest dose often 46.1 µM), hits mostly cytotoxic. 2% of 360,000 active. HT-1080 IDH1 knockdown viability, ATP luminescence, 48 h. AID 686971
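Knockdown cells (IDH1KD HT-1080) received compounds 2 h after plating at 750 cells/well and were kept 48 h at 37 °C in 5% FBS RPMI. A CellTiter-Glo luminescence read gave % activity for curve fitting.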
HT1080NT lethal – kills 2HG-producing HT-1080-NT fibrosarcoma cells; HT-1080-NT fibrosarcoma viability, CellTiter-Glo ATP luminescence, 48 h; Potency, µM (top dose mostly 46.1 µM), hits mostly cytotoxic; 1.6% of 360,000 active; AID 686970;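 also: NT is the 2HG producing partner of a matched IDH1 knockdown line; nearly all actives have a fitted effect of over 55% in size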
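Read-out is CellTiter-Glo luminescence after 10 minutes at room temperature, following 48 hours' compound treatment of HT-1080-NT cells (750 cells/well, RPMI, 5% FBS, 37 degrees C).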
KB-3-1 cytotox – KB-3-1 parental cell cytotoxicity. KB-3-1 viability, CellTiter-Glo ATP luminescence, 72 h. Potency, µM (top dose mostly 46.1 µM), actives largely listed as cytotoxic. 1.4% of 400,000 active. AID 1347075; also: nearly all actives have a fitted effect of over 60% in size
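Parental KB-3-1 viability, qHTS format: 72 h compound exposure, 37 °C; CellTiter-Glo; media-only wells and DMSO plates as controls; concentration-effect fits on corrected data.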
KB-V1 cytotox – kills drug-selected multidrug resistant KB-V1 cells; Potency, µM (titrated, usually from 46.1 µM), usual class: cytotoxic; KB-V1 MDR cells viability, CellTiter-Glo, 72 h; 3.4% of 400,000 active; also: nearly all actives have a fitted effect of over 60% in size
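In this primary screen, KB-V1 cells overexpressing P-gp are incubated with library compounds (lowest to highest concentration) for 72 h at 37 degrees C before a luminescent ATP viability read.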
Numbers stand for hits; - = inactive; ? = inconclusive; . = not tested or not shown; ! = repeats disagree; [ ] = remark or other dose. Calls follow the shape of the dose curve; as a rule, active = well fitted curve in the direction sought with a large enough effect; inconclusive = small, poorly fitted or top-dose-only effect, or another doubt; inactive = no such curve, though single readings can be large; an effect the other way counts as inactive or inconclusive.

SMILES	TDP1 cell noCPT	DT40 TDP1 CPT	HT1080 IDH1KD tx	HT1080NT lethal	KB-3-1 cytotox	KB-V1 cytotox
O=[N+]([O-])c1ccc(N2CCNCC2)cc1NCc1ccco1	-	-	-	-	-	-
COc1ccc(C(=O)NCCn2cc(SC(C)c3ccccc3)c3ccccc32)cc1OC (stereo not given)	11.6µM	16.4µM	.	.	-	-
COc1ccc([N+](=O)[O-])cc1N=Cc1c(O)n(CCc2ccccc2)c(=O)n(C(C)C)c1=O	16.4µM	?	-	-	?	?
CCCS(=O)(=O)NC(=O)C1(C)CCCN(C(=O)c2ccccc2OC)C1 (stereo not given)	-	-	-	?	-	-
C=C[C@H]1CN2CC[C@H]1C[C@H]2c1[nH]c2ccccc2c1CCO	-	-	.	.	.	.
CCCCC/C=C\C[C@@H](/C=C/C=C\C/C=C\CCCC(=O)O)OO	-[0.628 µM]	-[0.628 µM]	.	.	.	.
CC(=O)NNC(=O)CN1C(=O)CN=C(c2ccccc2)c2cc(Br)ccc21	-	-	-	-	-	-
CCN(CC)C(=O)[C@@H]1C=C2c3cccc4[nH]cc(c34)C[C@H]2N(C)C1	40µM	40µM	.	.	.	.
COc1cccc(-c2nc3cc4c(cc3cc2CN(C(=O)c2cccs2)C2CC2)CCC4)c1OC	16.4µM	?	.	.	.	.
c1ccc2c(c1)Nc1ccccc1S2	34µM!	5.3µM!	-	-	-	-
Cc1cccc(N2CCN(C(=O)CCCCn3c(=O)[nH]c4ccsc4c3=O)CC2)c1C	18.4µM	?	.	.	-	-
C[C@]12CC[C@H](O)C[C@H]1CC[C@@H]1[C@@H]2CC[C@]2(C)C(=O)CC[C@@H]12	?	-	-	-	-	-
CN1Cc2c(c(C#N)c(N)n(C)c2=S)CC1(C)C	-	?	-	-	-	?
CC(=NCc1ccc2c(c1)OCO2)c1c(O)n(C)c(=O)n(C)c1=O	?	?	-	2.51µM	8.2µM	20.6µM
CCOc1ccc(-n2c(-c3cccs3)nc3ccccc3c2=O)cc1	?	?	-	-	-	-
Cc1ccc([C@H]2C[C@@H](n3cc(C4CC4)nn3)[C@H](O)CN2Cc2cccs2)cc1	-	-	-	-	?	-
O=c1cc(CN2CC=C(c3ccccc3)CC2)c2c(ccc3ccccc32)o1	20.6µM	?	?	-	-	-
CC(C)(C)c1ccc(C(=O)Nc2ccc(Cl)cc2C(=O)c2ccccc2)cc1	-	-	.	.	.	.
CCOc1cc2c(cc1OCC)-n1cccc1C(c1cccc(F)c1)NC2 (stereo not given)	?	20.6µM	-	-	-	-
COC(=O)C1=C(c2cccc(Cl)c2)C[C@@H]2CC[C@H]1N2C(=O)N1CCCC1	7.31µM	8.2µM	-	-	?	-
CCN(CC)CCSc1nc2ccccc2c(=O)n1-c1ccc(Cl)cc1	20.6µM	7.31µM	.	.	.	.
Cc1cccc(N2CCN(C(=O)CCS(=O)(=O)c3ccc4c(c3)oc(=O)n4C)CC2)c1C	?	?	-	-	-	-
CCOc1ccc(-c2cc(C)[n+](CCc3ccc(OC)c(OC)c3)c(-c3ccc(OCC)cc3)c2)cc1	1.16µM	0.82µM	16.4µM	20.6µM	5.8µM	-
COc1ccc(C=C2C(=O)NC(=S)NC2=O)cc1OC	-	-	-	-	-	-
C=CC[C@H](CC(=O)N(CCO)Cc1ccccc1)C(=O)NC[C@H](OC(=O)[C@@H](CC=C)CC(=O)OC(C)(C)C)c1ccccc1	23µM	21µM	-	-	?	?
